Laboratory results from PubChem BioAssay (NCI).
About 79,000 compounds went through this panel and 15% of them were active in at least one assay; those are over-represented in the sample as a whole. Values without a mark were called inactive. The source made the active and inactive calls. No stated cut-off is given here; in the data, active means growth inhibition above about 70%; inactive means the rest.

How the values were obtained:
[1] = NCI Yeast Anticancer Drug Screen. Data for the rad50 strain (AID 155);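 further: 0% = growth of vehicle-only cultures of the same strain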; details: S. cerevisiae rad50 strain growth inhibition, hits give high values
Procedure, shortened: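 Readout: growth inhibition relative to vehicle-treated cultures. Compound exposure was carried out in a genetically defined yeast strain deficient in DNA damage repair.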

[2] = NCI Yeast Anticancer Drug Screen. Data for the mec2-1 strain (AID 157); details: S. cerevisiae mec2-1 strain, hits give high values
Procedure, shortened: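 Mutant yeast (mec2-1) grown with compound; growth inhibition relative to vehicle control reported.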

[3] = NCI Yeast Anticancer Drug Screen. Data for the sgs1 mgt1 strain (AID 161);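 further: 0% = growth of cultures given vehicle only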; details: S. cerevisiae sgs1 mgt1 strain, hits give high values
Procedure, shortened: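 Compounds are added to genetically altered yeast, and growth is compared with cultures given vehicle alone to give percent inhibition.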

[4] = NCI Yeast Anticancer Drug Screen. Data for the cln2 rad14 strain (AID 165);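 further: 0% = growth equal to vehicle treated cultures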; details: S. cerevisiae cln2 rad14 strain, hits give high values
Procedure, shortened: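 Readout is yeast growth inhibition versus vehicle-treated controls, using a strain with cln2 and rad14 alterations exposed to compound.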

[5] = NCI Yeast Anticancer Drug Screen. Data for the bub3 strain (AID 167); details: S. cerevisiae bub3 mutant strain, hits give high values
Procedure, shortened: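 Readout: yeast growth inhibition, expressed relative to vehicle-only wells. The test organism is a mutant strain from a panel with lesions in DNA repair or checkpoint genes.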

[6] = NCI Yeast Anticancer Drug Screen. Data for the mlh1 rad18 strain (AID 175); details: S. cerevisiae mlh1 rad18 strain growth inhibition, hits give high values
Procedure, shortened: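 Genetically defined yeast (DNA repair-deficient) exposed to compounds; growth inhibition determined relative to vehicle.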

[7] = at 5.0 µM (retest, dose inferred, filed as 0.5)
[8] = at 50.0 µM (retest, dose inferred, filed as 5.0)

Row | Structure (SMILES) | growth inhibition [1, 7] [%] | growth inhibition [1, 8] | growth inhibition ([1]; at 50.0 µM) | growth inhibition [2, 7] [%] | growth inhibition [2, 8] | growth inhibition ([2]; at 50.0 µM) | growth inhibition [3, 7] [%] | growth inhibition [3, 8] | growth inhibition ([3]; at 50.0 µM) | growth inhibition [4, 7] [%] | growth inhibition [4, 8] | growth inhibition ([4]; at 50.0 µM) | growth inhibition [5, 7] [%] | growth inhibition [5, 8] | growth inhibition ([5]; at 50.0 µM) | growth inhibition [6, 7] [%] | growth inhibition [6, 8] | growth inhibition ([6]; at 50.0 µM)
1 | CS/C(C#N)=C(\C#N)SC | 10 | 78% (active) | 79.2% (active) | 3 | 27% | 16.3% | 2 | 23% | 67.6% | 3 | 12% | 23.6% | 2 | 59% | 53.1% | – | – | –
2 | O=[N+]([O-])c1ccc(S)c(Cl)c1 | 16 | 95% (active) | 95.5% (active) | 20 | 95% (active) | 87.7% (active) | 28 | 95% (active) | 90.3% (active) | 0 | 55% | 52.6% | 14 | 95% (active) | 87.2% (active) | 45 | 95% (active) | 93.5% (active)
3 | CCN(CC)CCOc1ccc(C(=C2CCCCC2)c2ccc(OCCN(CC)CC)cc2)cc1 | 34 | 34% | 84.8% (active) | 31 | 31% | 41% | 31 | 31% | 89.1% (active) | 31 | 31% | 77% (active) | – | – | – | – | – | –
4 | CCCCCCc1cc(C(=O)N/N=C\c2cccc([N+](=O)[O-])c2)c2ccccc2n1 | 0 | -7% | -40.9% | -1 | -2% | -9.2% | 2 | 7% | -19.9% | -5 | -17% | 41% | 0 | 5% | 1.45% | – | – | –
5 | O=C(N/N=C/c1ccccc1O)C1Cc2ccccc2C1C(Cl)Cl (centres undefined) | 51 | 97% (active) | 88% (active) | 36 | 98% (active) | 91.3% (active) | 47 | 99% (active) | 93% (active) | 31 | 95% (active) | 89.5% (active) | 45 | 82% (active) | 90.7% (active) | 59 | 98% (active) | 90.8% (active)
6 | OCCN1c2ccccc2Sc2ccc(Cl)cc21 | -1 | 97% (active) | 89.3% (active) | -18 | 98% (active) | 92% (active) | -14 | 40% | 90.8% (active) | 30 | 98% (active) | 86.8% (active) | 1 | 97% (active) | 91.3% (active) | – | – | –
7 | OC12C3C4CC5C(C4[C@@H]1Br)C2[C@@](O)(c1c(F)c(F)c(F)c(F)c1F)C53 (some centres undefined) | 8 | 21% | 27.2% | 3 | 8% | 11.6% | 3 | 3% | 27.6% | 3 | 12% | 22.2% | 8 | 54% | 79.3% (active) | – | – | –
8 | CSc1nc2nn(Cc3ccccc3)cc2c(=O)[nH]1 | -6 | 22% | -7.95% | 10 | 19% | -4.85% | 9 | 21% | 2.4% | 17 | 50% | -22.8% | 27 | 47% | -9.9% | – | – | –
9 | O=C1CCCC/C1=C\c1ccc(Br)cc1 | 1 | 96% (active) | 80.2% (active) | -21 | 99% (active) | 86.7% (active) | -28 | 99% (active) | 90.7% (active) | 9 | 95% (active) | 88.3% (active) | -55 | 99% (active) | 89.4% (active) | – | – | –
10 | O=C(O)c1ccccc1/C=C1\Cc2ccc3c(c2C1=O)CCCC3 | 18 | 18% | 81.6% (active) | 6 | 6% | 83.1% (active) | 6 | 6% | 81.3% (active) | -4 | -4% | 85.5% (active) | -5 | -5% | 81.5% (active) | 12 | 12% | 79.9% (active)
11 | CCOc1ccc2c(c1)nc1cc(Cl)ccc1[n+]2C | 9 | 81% (active) | 85.5% (active) | 12 | 84% (active) | 87.2% (active) | -2 | 82% (active) | 86.5% (active) | 8 | 68% | 75.2% (active) | 26 | 88% (active) | 82.8% (active) | 18 | 81% (active) | 89.7% (active)
